Experimental data published in PubChem BioAssay AID1159580 (chemical genetic matrix, 2015).
Among all 5,500 compounds or so, about 2,000 (36%) were called active. Another 18% or so got no clear call; they are omitted. Rule as the data show it: active = normalized growth mostly below about 0.91 (no sharp cut-off); inconclusive = no clear call, values can overlap the other calls; inactive = mostly above about 0.92. Some of the results follow.

Experiment: chemical genetic growth profiling, strain panel (AID 1159580);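 also: tested at 20 µM; growth read once vehicle control cultures reached saturation at 30 °C; 1 = growth at the plate median or of vehicle wells; lower values mean less growth of the strain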
Conditions: growth OD
[1] = S. cerevisiae deletion strains, locus YGR078C, strain PAC10, hits give low values
[2] = S. cerevisiae deletion strains, locus YMR263W, strain SAP30, hits give low values
[3] = S. cerevisiae deletion strains, locus YMR307W, strain GAS1, hits give low values
[4] = S. cerevisiae deletion strains, locus YNL322C, strain KRE1, hits give low values

Measured: normalized growth

COc1ccc(/C=C/c2cc(O)cc(O[C@@H]3O[C@H](CO)[C@@H](O)[C@H](O)[C@H]3O)c2)cc1O
inactive: S. cerevisiae deletion strains, locus YAL013W, strain DEP1, hits give low values 1 | S. cerevisiae deletion strains, locus YBR021W, strain FUR4, hits give low values 0.999 | S. cerevisiae deletion strains, locus YBR229C, strain ROT2, hits give low values 1.01 | S. cerevisiae deletion strains, locus YCL029C, strain bik1, hits give low values 1.02 | S. cerevisiae deletion strains, locus YDL035C, strain GPR1, hits give low values 1.02 | S. cerevisiae deletion strains, locus YDL074C, strain BRE1, hits give low values 1.01 | S. cerevisiae deletion strains, locus YDL101C, strain DUN1, hits give low values 1.02 | S. cerevisiae deletion strains, locus YDL134C, strain PPH21, hits give low values 1.01 | S. cerevisiae deletion strains, locus YDL185W, strain tfp1, hits give low values 1.02 | S. cerevisiae deletion strains, locus YDL192W, strain arf1, hits give low values 1.02 | S. cerevisiae deletion strains, locus YDR101C, strain arx1, hits give low values 1.01 | S. cerevisiae deletion strains, locus YDR150W, strain NUM1, hits give low values 1.01 | S. cerevisiae deletion strains, locus YDR162C, strain NBP2, hits give low values 1.02 | S. cerevisiae deletion strains, locus YDR318W, strain mcm21, hits give low values 1.03 | S. cerevisiae deletion strains, locus YDR388W, hits give low values 1.01 | S. cerevisiae deletion strains, locus YDR502C, strain sam2, hits give low values 1.02 | S. cerevisiae deletion strains, locus YEL061C, strain CIN8, hits give low values 1 | S. cerevisiae deletion strains, locus YER110C, hits give low values 1.03 | S. cerevisiae deletion strains, locus YER155C, strain BEM2, hits give low values 0.995 | S. cerevisiae deletion strains, locus YER167W, strain BCK2, hits give low values 1.03 | S. cerevisiae deletion strains, locus YGL078C, strain dbp3, hits give low values 1.02 | S. cerevisiae deletion strains, locus YGL086W, strain mad1, hits give low values 1.03 | S. cerevisiae deletion strains, locus YGL248W, strain PDE1, hits give low values 1.01 | [1] 1.03 | S. cerevisiae deletion strains, locus YGR135W, strain pre9, hits give low values 1.01 | S. cerevisiae deletion strains, locus YGR229C, strain SMI1, hits give low values 0.988 | S. cerevisiae deletion strains, locus YGR252W, strain gcn5, hits give low values 1.06 | S. cerevisiae deletion strains, locus YHR030C, strain SLT2, hits give low values 1 | S. cerevisiae deletion strains, locus YHR079C, strain IRE1 (second series), hits give low values 1.02 | S. cerevisiae deletion strains, locus YHR094C, strain hxt1, hits give low values 1.02 | S. cerevisiae deletion strains, locus YHR129C, strain ARP1, hits give low values 1.01 | S. cerevisiae deletion strains, locus YHR200W, strain rpn10, hits give low values 1.03 | S. cerevisiae deletion strains, locus YIL066C, strain RNR3, hits give low values 1.02 | S. cerevisiae deletion strains, locus YIL073C, strain SPO22, hits give low values 1.06 | S. cerevisiae deletion strains, locus YIL125W, strain kgd1, hits give low values 0.999 | S. cerevisiae deletion strains, locus YIR030C, strain dcg1, hits give low values 1.01 | S. cerevisiae deletion strains, locus YJL095W, strain BCK1, hits give low values 1.01 | S. cerevisiae deletion strains, locus YJL134W, strain LCB3, hits give low values 1.01 | S. cerevisiae deletion strains, locus YJL168C, strain set2, hits give low values 1.01 | S. cerevisiae deletion strains, locus YJL187C, strain SWE1 (second series), hits give low values 1.01 | S. cerevisiae deletion strains, locus YJR043C, strain POL32, hits give low values 1.01 | S. cerevisiae deletion strains, locus YJR075W, strain HOC1, hits give low values 0.973 | S. cerevisiae deletion strains, locus YKL009W, strain mrt4, hits give low values 1.03 | S. cerevisiae deletion strains, locus YKL068W, hits give low values 1.02 | S. cerevisiae deletion strains, locus YKL085W, strain MDH1 (second series), hits give low values 1.04 | S. cerevisiae deletion strains, locus YKL085W, strain MDH1, hits give low values 1.04 | S. cerevisiae deletion strains, locus YKL190W, strain CNB1, hits give low values 1 | S. cerevisiae deletion strains, locus YKR001C, strain vps1, hits give low values 1.03 | S. cerevisiae deletion strains, locus YLR039C, strain RIC1, hits give low values 1.04 | S. cerevisiae deletion strains, locus YLR058C, strain SHM2, hits give low values 1.01 | S. cerevisiae deletion strains, locus YLR102C, strain apc9, hits give low values 1.02 | S. cerevisiae deletion strains, locus YLR262C, strain YPT6, hits give low values 1.05 | S. cerevisiae deletion strains, locus YLR268W, strain sec22, hits give low values 1.02 | S. cerevisiae deletion strains, locus YLR330W, strain CHS5, hits give low values 1.01 | S. cerevisiae deletion strains, locus YLR342W, strain FKS1 (second series), hits give low values 1.05 | S. cerevisiae deletion strains, locus YLR371W, strain rom2, hits give low values 1.01 | S. cerevisiae deletion strains, locus YLR418C, strain cdc73, hits give low values 0.987 | S. cerevisiae deletion strains, locus YML016C, strain PPZ1, hits give low values 1.02 | S. cerevisiae deletion strains, locus YML032C, strain rad52, hits give low values 1.01 | S. cerevisiae deletion strains, locus YML124C, strain tub3, hits give low values 1.01 | S. cerevisiae deletion strains, locus YMR078C, strain ctf18, hits give low values 1.02 | S. cerevisiae deletion strains, locus YMR223W, strain ubp8, hits give low values 1.03 | [2] 1.02 | [3] 1.04 | S. cerevisiae deletion strains, locus YNL067W, strain RPL9B, hits give low values 1.01 | S. cerevisiae deletion strains, locus YNL128W, strain TEP1, hits give low values 1.02 | S. cerevisiae deletion strains, locus YNL153C, strain GIM3, hits give low values 1.02 | S. cerevisiae deletion strains, locus YNL233W, strain BNI4, hits give low values 1.01 | S. cerevisiae deletion strains, locus YNL250W, strain rad50, hits give low values 1.03 | S. cerevisiae deletion strains, locus YNL271C, strain bni1, hits give low values 1.03 | S. cerevisiae deletion strains, locus YNL298W, strain CLA4, hits give low values 1.03 | S. cerevisiae deletion strains, locus YNL307C, strain MCK1, hits give low values 1.03 | [4] 1.01 | S. cerevisiae deletion strains, locus YNR052C, strain pop2, hits give low values 1.01 | S. cerevisiae deletion strains, locus YOL006C, strain TOP1, hits give low values 1.08 | S. cerevisiae deletion strains, locus YOL012C, strain htz1 0.868 | S. cerevisiae deletion strains, locus YOL147C, strain pex11, hits give low values 1.01 | S. cerevisiae deletion strains, locus YOR061W, strain CKA2, hits give low values 1.02 | S. cerevisiae deletion strains, locus YOR069W, strain VPS5, hits give low values 1 | S. cerevisiae deletion strains, locus YOR136W, strain idh2, hits give low values 1.02 | S. cerevisiae deletion strains, locus YOR144C, strain elg1, hits give low values 1.01 | S. cerevisiae deletion strains, locus YOR184W, strain ser1, hits give low values 1.05 | S. cerevisiae deletion strains, locus YOR316C, strain cot1, hits give low values 1.02 | S. cerevisiae deletion strains, locus YPL055C, strain LGE1, hits give low values 1.03 | S. cerevisiae deletion strains, locus YPL241C, strain CIN2, hits give low values 1.01 | S. cerevisiae deletion strains, locus YPR119W, strain clb2, hits give low values 1.01 | S. cerevisiae deletion strains, locus YPR141C, strain kar3, hits give low values 1.03 | S. cerevisiae deletion strains, locus YPR163C, strain tif3, hits give low values 1.03 | S. cerevisiae deletion strains, locus YPR167C, strain met16, hits give low values 1.02 | S. cerevisiae deletion strains, strain wtn01, hits give low values 0.994 | S. cerevisiae strains, strain wild type, hits give low values 1.01

Oc1cc(O)cc(/C=C/c2ccc(O)c(O)c2)c1
inactive: S. cerevisiae deletion strains, locus YAL040C, strain CLN3, hits give low values 1.01 | S. cerevisiae deletion strains, locus YCL061C, strain MRC1 (second series), hits give low values 0.992 | S. cerevisiae deletion strains, locus YDR363W, strain ESC2, hits give low values 0.955 | [2] 1.01 | [3] 0.979 | S. cerevisiae deletion strains, locus YNL197C, strain WHI3, hits give low values 1 | [4] 0.989 | S. cerevisiae deletion strains, locus YOR083W, strain WHI5 (second series), hits give low values 0.993
active: [1] 0.691 | S. cerevisiae deletion strains, locus YNL175C, strain NOP13, hits give low values 0.71
